PubChem BioAssay AID633 (Emory University Molecular Libraries Screening Center, 2007)
The campaign covered roughly 86,000 compounds. About 1,100 (1.3%) were called active. Many of the other results were omitted from the sample, so actives are more common in it than they were. Values without a mark were called inactive.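 How the source made its calls: active means compounds whose percent inhibition of the receptor-coactivator binding signal exceeds about 50% in the single-dose screen (limit read from the data); inactive means the rest.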

Target: Estrogen receptor beta (Homo sapiens) (UniProt Q92731)
Assay: inhibitors of ERβ-SRC1 coactivator interaction, primary screen, biochemical, TR-FRET, ERβ LBD, SRC-1 peptide (AID 633);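 further: 0% = receptor plus peptide wells without compound and 100% = peptide-only wells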
Conditions: TR-FRET ER-beta LBD / SRC1-Cy5 peptide binding; at 25.6 µM; stronger effect = higher value; receptor agonist-loaded with 1 µM estradiol

Estrogen receptor beta (Homo sapiens), sequence (Q92731 whole entry, looked up, the tested form may be a part): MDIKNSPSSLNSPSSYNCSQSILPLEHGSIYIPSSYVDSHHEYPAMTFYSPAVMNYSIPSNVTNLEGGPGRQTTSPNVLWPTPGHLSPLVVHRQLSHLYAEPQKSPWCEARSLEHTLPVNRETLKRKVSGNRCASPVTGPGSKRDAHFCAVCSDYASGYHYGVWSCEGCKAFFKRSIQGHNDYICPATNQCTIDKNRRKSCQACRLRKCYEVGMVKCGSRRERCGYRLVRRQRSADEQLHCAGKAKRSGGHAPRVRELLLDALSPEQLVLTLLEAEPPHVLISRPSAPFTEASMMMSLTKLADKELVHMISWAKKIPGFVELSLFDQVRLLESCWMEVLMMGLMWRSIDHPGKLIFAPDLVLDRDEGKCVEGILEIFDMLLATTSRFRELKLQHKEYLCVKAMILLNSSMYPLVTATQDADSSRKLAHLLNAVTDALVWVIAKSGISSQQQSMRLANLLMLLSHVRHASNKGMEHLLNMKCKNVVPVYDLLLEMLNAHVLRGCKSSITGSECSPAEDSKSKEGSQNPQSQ

Row | Compound | inhibition
1 | CCOC(=O)Cc1csc(NC(=O)CSc2nc(C)cc(=O)[nH]2)n1 | 1.35%
2 | COc1ccc(-c2noc(-c3ccc(C)cc3)n2)cc1 | -3.86%
3 | COc1ccc(C2C(C(C)=O)=C(O)C(=O)N2Cc2cccnc2)cc1 (configuration not stated) | -18.2%
4 | CCCCCCc1cc2cc(-c3nnc(-c4cccc(OC)c4)o3)c(=O)oc2cc1O | 1.17%
5 | CC(C)CCSc1ncnc2c1oc1nc3c(cc12)COC(C)(C)C3 | 54.5% [fluorescence artefact?] (active)
6 | Cc1ccc2nc(S(=O)(=O)O)[nH]c2c1 | 3.08%
7 | CCCCCCNC(=O)CSc1nccn1Cc1ccccc1 | -2.58%
8 | O=C(Cn1nnc(-c2ccccc2)n1)NCc1ccc2c(c1)OCO2 | 9.19%
9 | COc1ccc(Nc2oc(-c3ccccc3Cl)nc2C#N)cc1 | 76.6% [fluorescence artefact?] (active)
10 | COC(=O)c1[nH]c2ccccc2c1NC(=O)CN1CCCc2ccccc21 | 58.4% [fluorescence artefact?] (active)
11 | O=c1c2ccccc2nnn1CSc1nnnn1-c1ccccc1 | -2.64%
12 | Cc1noc(/C=C/c2ccco2)c1S(=O)(=O)N1CCC(C(=O)N2CCc3ccccc32)CC1 | -6.43%
13 | Cc1ccc(Cc2cncc(O)c2)cc1S(=O)(=O)O | 54.6% (active)
14 | COc1ccc(-c2n[nH]c(C)c2-c2ccc(OC)c(OC)c2)c(O)c1 | 3.54%
15 | CS(=O)(=O)N(CC(=O)NCc1ccco1)c1ccc2c(c1)OCO2 | 44.3%
16 | O=C(NCc1ccco1)c1ccc(Cn2c(=O)c3sccc3n(Cc3ccc(F)cc3)c2=O)cc1 | 18.4%
17 | Oc1c(Cl)cc(Cl)c(Cl)c1Cc1c(O)c(Cl)cc(Cl)c1Cl | 94.6% [fluorescence artefact?] (active)
18 | N#CC1=C(N)Oc2c(sc3ccccc23)C1c1ccco1 (configuration not stated) | 51.7% [fluorescence artefact?] (active)
19 | N#CC1=C(N)N(c2ccccc2)C2=C(C(=O)CCC2)C1c1ccccc1 (configuration not stated) | -5.84%
20 | CCN(CC)CC(=O)c1c[nH]c2ccc(OC)cc12 | -8.33%
21 | COc1cccc(-n2c(Cc3cc(=O)[nH]c(=O)[nH]3)nnc2SCC(=O)Nc2ccccc2)c1 | -4.83%
22 | O=C(NCC(=O)N(Cc1cccs1)C(C(=O)NC1CCCCC1)c1ccco1)c1cccs1 (configuration not stated) | 6.36%
23 | COc1ccc2[nH]c(=O)c(-c3noc(-c4ccc(F)cc4)n3)cc2c1 | 63.8% [fluorescence artefact?] (active)

Row | Compound | inhibition
24 | Cc1ccc(S(=O)(=O)NCc2cn3ccsc3n2)c(C)c1 | 0.6%
25 | COc1cc(OC)c(-n2c(C)cc(C=O)c2C)cc1Cl | 4.25%
26 | Cc1nc2sc(C(c3ccco3)N3CCOCC3)c(O)n2n1 (configuration not stated) | -29.9%
27 | CCCc1ccc(-c2csc(NC(=O)Cc3cccs3)n2)cc1 | 11.4%
28 | Cc1ccc(SC(=O)COc2ccc(C)c(C)c2)cc1 | -2.52%
29 | Cc1ccc2c(c1)N(CC(=O)N(Cc1ccccn1)Cc1ccco1)C(=O)C(C(C)C)O2 (configuration not stated) | 1.63%
30 | O/N=C1\CC2(Cc3nonc31)OCCO2 | 23%
31 | CCOC(=O)c1sc(NC(=O)c2ccncc2)nc1C | -4.81%
32 | CC(C)C(=O)NC(NC(=S)NC1CCS(=O)(=O)C1)C(Cl)(Cl)Cl (configuration not stated) | 14.7%
33 | Cc1coc2c(O)cc3c(c12)OC1(N2CCCCC2)C(=O)NCCCC31 (configuration not stated) | 60.9% [fluorescence artefact?] (active)
34 | O=C1CCCc2nn(-c3ccccc3)nc21 | -7.98%
35 | N#CCSc1nc2ccccc2c(=O)n1-c1ccccc1 | 8.58%
36 | O=C(Cn1c(-c2cscn2)nc2ccccc21)Nc1ccc(Cl)cc1 | 18.5%
37 | CC(=O)c1sc2nc(SCC(=O)N3CCCCC3)[nH]c(=O)c2c1C | 56.2% (active)
38 | C=CCn1c(SCc2c(C(=O)OC)sc(N)c2C(=O)OC)nnc1-c1ccc(Cl)cc1 | -3.96%
39 | CCC(c1nnnn1C(C)(C)C)N(Cc1cc2cccc(C)c2n2nnnc12)C1CCCC1 (configuration not stated) | 1.68%
40 | CN(C)CCCNc1c2c(c(C#N)c3nc4ccccc4n13)CCC2 | 70.9% [fluorescence artefact?] (active)
41 | COCCCn1c2nc3ccccc3nc2c2c(=O)n(Cc3ccc(Cl)cc3)c(C)nc21 | 12.9%
42 | COc1ccccc1NC(=O)CSc1nnc(C)n1CC1CCCO1 (configuration not stated) | -11.8%
43 | CC(Oc1ccc(Cl)cc1)c1ccnn1S(C)(=O)=O (configuration not stated) | -3%
44 | CCNC(=O)NC(=O)C(C)OC(=O)c1cc(S(=O)(=O)N2CCCCCC2)ccc1OC (configuration not stated) | -4.07%
45 | CC(C)C1N=C2c3ccccc3N=C(SCC(=O)c3ccc(O)c(O)c3)N2C1=O (configuration not stated) | 52.4% [fluorescence artefact?] (active)
46 | COc1ccccc1-c1nc(C#N)c(N2CCC(C(N)=O)CC2)o1 | -16.6%

Row | Compound | inhibition
47 | COc1ccc2[nH]c3ccc(OC)cc3c2c1 | 1.96%
48 | O=C(Cc1ccc(-n2c(=O)c3sccc3n(Cc3ccc(F)cc3)c2=O)cc1)NCc1ccco1 | 21.4%
49 | O=C(NCc1cn2ccsc2n1)Nc1ccc(Cl)cc1 | -3.46%
50 | Cc1cc(=O)oc2cc(OCC3CC(c4ccccc4Cl)=NO3)ccc12 (configuration not stated) | -1.82%
51 | COCCCn1c(Cc2csc(Nc3cccc(Cl)c3)n2)nnc1SCC(=O)OC1CCCCC1 | 77.5% (active)
52 | CCNCc1cc2cc(C)ccc2[nH]c1=O | -8.3%
53 | Cc1nc2c(c(=O)n1Cc1ccco1)c1nc3ccccc3nc1n2Cc1ccccc1 | 59.7% [fluorescence artefact?] (active)
54 | COc1ccc(CCn2c(=N)c(C(=O)NCc3ccco3)cc3c(=O)n4cccc(C)c4nc32)cc1 | 48.1%
55 | CCC(C(=O)NCc1ccc(OC)cc1)n1nc(C)n2c(cc3occc32)c1=O (configuration not stated) | -7.78%
56 | O=C(c1cccnc1NCc1ccccc1)N1CCOCC1 | 2.12%
57 | Cc1cccc(-c2noc(-c3ccc(F)cc3)n2)c1 | -10.2%
58 | CCN1CCN(C(c2cccnc2)c2cc(Cl)c3cccnc3c2O)CC1 (configuration not stated) | 72.4% [fluorescence artefact?] (active)
59 | O=C(NCc1ccccn1)c1ccc2nc(-c3ccco3)c(-c3ccco3)nc2c1 | 93% [fluorescence artefact?] (active)
60 | O=C(NC1CCCC1)C(c1ccccn1)N(C(=O)c1csnn1)C1CCCC1 (configuration not stated) | 3.18%
61 | COc1ccc(C(C#N)Nc2ccccc2C)cc1 (configuration not stated) | -1.62%
62 | O=c1onc(-c2cccs2)n1Cc1ccccc1 | -0.76%
63 | O=C(N/N=C/C=C/c1ccccc1)C1CC1(c1ccccc1)c1ccccc1 (configuration not stated) | 16.4%
64 | CC(Sc1nc2ccccc2c(=O)n1Cc1ccco1)C(=O)c1ccccc1 (configuration not stated) | -2.69%
65 | O=C(CN1CCCCCC1)N1c2ccccc2Sc2ccc(C(F)(F)F)cc21 | -7.5%
66 | CC1=C(C(=O)Nc2ccccc2)C(c2ccco2)C(C#N)=C(SCC(N)=O)N1 (configuration not stated) | -2.8%
67 | COCCCn1c(SCC(=O)Nc2ccccc2)nnc1-c1ccncc1 | 1.64%
68 | O=C(NCCCCCCNC(=O)NCc1ccco1)NCc1ccco1 | -27.9%
69 | C=C(C)Cn1c(SCC(=O)NCc2ccco2)nc2sc3c(c2c1=O)CCC3 | 9.18%

Row | Compound | inhibition
70 | O=C1CSC2=NCN(c3ccccc3)CN12 | -6.24%
71 | COc1ccc(N2C(=O)C3CCCN3C2c2cccs2)cc1 (configuration not stated) | -13.6%
72 | C=CCNC(=O)CSc1nc2sc(C)c(C)c2c(=O)[nH]1 | 6.38%
73 | c1ccc(Nc2nc(N3CCOCC3)c3ccccc3n2)cc1 | -6.49%
74 | COCCOCCn1cnc2ccccc21 | -1.14%
75 | CCN(CC)CCn1c2ccc(Cl)cc2c2nc(C)sc21 | -0.33%
76 | O=C(COC(=O)CCC(=O)c1cccs1)NCc1ccco1 | 51.1% [fluorescence artefact?] (active)
77 | COc1ccc(CC(=O)Nc2ccc(-c3nnc(-c4ccc(C)cc4)o3)cc2)cc1 | 15.6%
78 | COc1ccc(-c2cn3ccsc3n2)cc1 | 68% (active)
79 | O=c1c2ccccc2nc(CSc2nnnn2-c2ccccc2)n1-c1ccccc1 | 61.2% [fluorescence artefact?] (active)
80 | CCOc1ccc(-c2nnc(-c3ccco3)o2)cc1 | -5.81%
81 | N#Cc1c2c(c(N3CCN(CCO)CC3)n3c1nc1ccccc13)CCCC2 | -8.78%
82 | CC(C)c1nc2ccc(C(=O)O)cc2[nH]1 | 14.7%
83 | O=C(NCc1ccccn1)c1cc2ccccc2oc1=O | -2.55%
84 | COc1ccc(S(=O)(=O)N/N=C\c2ccc(OC)c(COc3ccc(C)cc3[N+](=O)[O-])c2)cc1 | 27.5%
85 | COc1ccc(-c2nnc(SCC(=O)c3ccco3)n2-c2ccccc2)cc1 | 7.14%
86 | CC(NC(=O)CN1CCN(Cc2ccc(Cl)cc2)C1=O)c1ccc2c(c1)OCCO2 (configuration not stated) | -8.28%
87 | COc1cc(S(=O)(=O)N(Cc2cccs2)C2CC2)ccc1-n1cnnn1 | -25.2%
88 | CCOCN(C(=O)Cn1c(C(C)O)nc2ccccc21)c1c(C)cccc1CC (configuration not stated) | -15.2%
89 | Cc1nn(C)cc1CNC(=O)Nc1ccc(Cl)cc1 | -6.02%
90 | COc1ccc(NC(=O)CCN2CCCC2)c(OC)c1 | -0.42%
91 | CCOC(=O)Nc1sc(C(=O)N(C)C)c(C)c1C(=O)OCC | 4.28%
92 | CCOC(=O)c1ccccc1NS(=O)(=O)c1ccc(OC)cc1 | -1.65%
